Screens: PubChem BioAssay, NMMLSC
GRK2 aptamer HTS: blocks RNA aptamer binding to human GRK2; P25098; 330,000 compounds, 0.59% hits; bead flow cytometry, FAM-aptamer displacement from GRK2; inhibition of aptamer binding, % at 10 µM; AID 488847;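 active = inhibition of aptamer binding above 40%, roughly 3 SD of noise, on plates passing a quality check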;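 note: median bead fluorescence of bound FAM aptamer so fluorescent compounds give negative values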
MEKK3 PB1 HTS: raises or lowers MEK5 binding to the human MEKK3 PB1 domain | bead-based flow cytometry, Alexa488-MEK5 binding to MEKK3; actives lie on both sides; 0 = blocked by unlabeled MEK5, 100 = vehicle | binding response (% of control), % at 10 µM | Q99759 | 290,000 compounds, 1.4% hits;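 active = binding response more than 3 SD above or below the average of its plate-row segment, actives on both sides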;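 note: Alexa488 bead fluorescence after subtracting the streptavidin-only scavenger bead signal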
Target sequence (Q99759 whole entry, looked up, the tested form may be a part): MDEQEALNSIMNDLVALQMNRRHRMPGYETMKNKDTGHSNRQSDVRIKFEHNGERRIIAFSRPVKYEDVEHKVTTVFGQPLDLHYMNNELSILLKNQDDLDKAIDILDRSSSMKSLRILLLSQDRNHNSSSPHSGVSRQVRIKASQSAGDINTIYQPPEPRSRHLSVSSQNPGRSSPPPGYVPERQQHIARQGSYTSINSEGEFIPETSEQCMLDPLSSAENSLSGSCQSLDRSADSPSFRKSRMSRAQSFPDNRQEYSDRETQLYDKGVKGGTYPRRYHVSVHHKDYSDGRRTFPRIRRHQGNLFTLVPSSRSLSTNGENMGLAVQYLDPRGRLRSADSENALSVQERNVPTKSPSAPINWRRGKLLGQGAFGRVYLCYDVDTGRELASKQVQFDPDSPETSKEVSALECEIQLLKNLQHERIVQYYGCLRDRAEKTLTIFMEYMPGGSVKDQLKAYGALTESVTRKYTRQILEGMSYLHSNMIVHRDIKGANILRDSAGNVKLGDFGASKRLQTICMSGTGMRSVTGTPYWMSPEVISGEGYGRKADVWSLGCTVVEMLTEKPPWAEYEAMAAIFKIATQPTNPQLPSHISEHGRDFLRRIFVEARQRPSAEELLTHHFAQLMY
MEKK2 WT-MEK5: raises or lowers MEK5 binding to wildtype human MEKK2 PB1 domain | bead flow cytometry, Alexa488-MEK5 binding to MEKK2 WT; actives lie on both sides | binding response (% of control), % at 10 µM | 290,000 compounds, 1.1% hits; in the data active = binding response below about 67% or above about 130%
MEKK2 mut-MEK5: signal of MEK5 binding to mutant human MEKK2 PB1 domain. bead flow cytometry, Alexa488-MEK5 binding to MEKK2 mutant. percent response, % at 10 µM. 290,000 compounds, 0.35% hits; in the data active = percent response above about 24%, passing the limit was not always enough
* = called active by the depositor; . = no result given; [ ] = remark or other dose. This is a sample that favours compounds with a hit; in the whole collection about 2.5% have one here.

SMILES	GRK2 aptamer HTS	MEKK3 PB1 HTS	MEKK2 WT-MEK5	MEKK2 mut-MEK5
CCCN1CCN(C(=O)C2CCN(S(=O)(=O)c3ccc4c(c3)NC(=O)C(C)S4)CC2)CC1 (stereo not drawn)	1.0	100.0	51.0*	25.0*
CCN(CC(=O)Nc1ccc(NC(C)=O)cc1)C(=O)/C=C/c1ccccc1	2.0	.	.	.
CCOC(=O)N1CCN(C(=O)C(=O)c2cn(CC(=O)N3CCCCCC3)c3ccccc23)CC1	29.0	97.0	2.0*	1.0
Cc1cccc(NC(=O)CSc2nsc(SCC(=O)Nc3cccc(C)c3)c2C#N)c1	1.0	105.0	29.0*	39.0
CC(=O)OC1CCC2(C)C(=CCC3C2CCC2(C)C3CC3OC4(CCC(C)CN4)C(C)C32)C1 (stereo not drawn)	.	86.0	105.0	5.0
COc1ccc(CC(=O)OCC(=O)NCc2ccco2)cc1OC	2.0	.	.	.
CN(C)c1ccc(/C=C/C(=O)c2cc(Cl)ccc2O)cc1	1.0	90.0	-1.0*	-10.0
O=C(NCc1ccccc1Cl)C1CCC(CNc2nc(=S)[nH]c3ccccc23)CC1 (stereo not drawn)	2.0	70.0	14.0*	-12.0
CCOc1cc(NC(=O)c2cnccn2)c(OCC)cc1NC(=O)c1cccc(F)c1	68.0*	96.0	83.0	-15.0
Cc1ccc(Cc2c(C)nc3nc(SCC(=O)NCCCN4CCCCCC4)nn3c2C)cc1	0.0	103.0	234.0*	37.0*
COc1cc2c(cc1NC(=O)CN1C(=O)NC3(CCc4ccccc43)C1=O)oc1ccccc12 (stereo not drawn)	0.0	112.0	10.0*	-4.0
O=C(Cn1nc(-c2nn(CC(=O)c3ccccc3)c3[n+]2CCCCC3)[n+]2c1CCCCC2)c1ccccc1	0.0	99.0	110.0	6.0
COc1ccc(N(CC(=O)N2CCN(c3ccccc3F)CC2)S(=O)(=O)c2c(C)noc2C)cc1	4.0	102.0	101.0	1.0
CCCCCN(C(=O)CCC(=O)OCc1ccccc1C(F)(F)F)c1c(N)n(CCCC)c(=O)[nH]c1=O	47.0*	98.0	98.0	1.0
CC1CCN(c2nc3c(cc2C#N)COC(C)(C)C3)CC1	0.0	102.0	86.0	-9.0
Cc1c(O)ccc(/C=N/Nc2nc(-c3cccnc3)nc3ccccc23)c1O	0.0	97.0	106.0	-1.0
CCCCCCCn1ccc(=N)cc1	1.0	103.0	105.0	1.0
O=C(Nc1ccc(C2=NCCN2)cc1)c1ccc(C(=O)Nc2ccc(C3=NCCN3)cc2)c(Cl)c1	0.0	72.0*[inhibitor]	149.0*	31.0*
COc1cc(C2CC(=O)Oc3c(C(CCN4CCN(c5ccccc5)CC4)c4ccc(N(C)C)cc4)c(OC)cc(OC)c32)cc(OC)c1OC (stereo not drawn)	2.0	112.0	127.0	6.0
Cc1cc(N/N=C/c2ccc(O)cc2)nc(NS(=O)(=O)c2ccccc2)n1	74.0*	94.0	94.0	-17.0
FC(F)(F)c1ccccc1NC(=S)NN1CCOCC1	0.0	101.0	99.0	0.0
COc1ccc(-c2csc(NC3CCCCC3)n2)c(OC)c1	0.0	98.0	-4.0*[inhibitor]	2.0
N#CCSc1nnc(-c2cccnc2)n1-c1ccccc1	0.0	107.0	107.0	3.0
CCCCN1C(=N)N([C@@H](CCC)CN2CCC[C@H]2CN2C(N)=NC[C@H]2C(C)C)C[C@H]1[C@H](C)CC	100.0*	.	.	.
C=CCc1ccc2oc(C(=O)OCC)cc(=O)c2c1O	.	99.0	100.0	-3.0
SMILES	GRK2 aptamer HTS	MEKK3 PB1 HTS	MEKK2 WT-MEK5	MEKK2 mut-MEK5
CCN(CC)c1ccc(/C=N/N=C(N)N)c(O)c1	1.0	93.0	.	113.0*
CCN(CC)CCN(C(=O)c1cc2ccccc2cc1OC)c1nc2ccc(OC)cc2s1	0.0	103.0	148.0*	26.0*
Cc1cc(C)cc(NC(=O)NN2C(C)CCCC2C)c1 (stereo not drawn)	100.0*	107.0	111.0	7.0
CSc1nsc(/C=C/Nc2ccc(F)cc2F)c1C#N	98.0*	99.0	95.0	-7.0
COc1cccc(/C=C/c2nc3c(cnn3-c3ccccc3)c(=O)[nH]2)c1	2.0	87.0	.	93.0*
N#CCCN(C(=O)COC(=O)c1n[nH]c2ccccc12)c1ccccc1	0.0	.	.	.
Cc1ccc(-c2noc(CCCC(=O)NC3CCCC3)n2)cc1	0.0	104.0	94.0	-3.0
COc1ccccc1NS(=O)(=O)c1cc([N+](=O)[O-])ccc1N/N=C/c1c[nH]c2ccccc12	0.0	103.0	-1.0*	14.0
O=C(OCC(=O)N1CCCC1=O)C1CCN(S(=O)(=O)c2ccc(Cl)c(C(F)(F)F)c2)CC1	0.0	.	.	.
